Measured values: PubChem BioAssay (EPA / NIEHS)
Active and inactive are the calls of the source. The calls were made as follows: active = hit-call score of the fitted dose curve at least 0.9, where 1 is the maximum; inactive = score below 0.9.

Tested on: not listed separately
Assay: ATG_GLI_CIS: Attagene CIS-FACTORIAL HepG2 Assay for human Zinc Finger Protein GLI1 (AID 2282945)
Conditions: HepG2, Attagene cis-factorial reporter mRNA, GLI element; actives raise or lower the signal
Method in brief: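 HepG2 cells transiently transfected with cis-promoter multiplexed reporter units report endogenous transcription factor activity. After 24 h chemical exposure, reporter mRNA was quantified by RT-PCR, 6-FAM labelling, HpaI digestion and capillary electrophoresis, with bidirectional fitting against DMSO.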

Q: For `Nc1nc(N)c2nc(CNc3ccc(C(=O)N[C@@H](CCC(=O)O)C(=O)O)cc3)cnc2n1`, which outcome is on record?
A: inactive

Q: Which outcome does the source give for `COc1cc(S(=O)(=O)O)c(C)cc1N=Nc1c(O)ccc2cc(S(=O)(=O)O)ccc12` here?
A: inactive

Q: For `CN1CCN(Cc2cc(-c3ccc4[nH]c(=O)oc4c3)co2)[C@@H](c2ccc(F)cc2)C1`, which outcome is on record?
A: inactive

Q: For `FC(F)(F)C(F)(F)C(F)(F)C(F)(F)C(F)(F)C(F)(F)CCI`, which outcome is on record?
A: inactive

Q: Which outcome does the source give for `Cc1nc(C)nc(N2C[C@@H](C)N(c3ccnc([C@@H](C)O)n3)[C@@H](C)C2)n1` here?
A: inactive

Q: With `NS(=O)(=O)c1cc2c(cc1Cl)NCNS2(=O)=O` as the molecule, how does the outcome read?
A: inactive

Q: With `Cc1c(C(=O)O)c(O)cc2c1C(=O)c1c(O)c([C@@H]3O[C@H](CO)[C@@H](O)[C@H](O)[C@H]3O)c(O)c(O)c1C2=O` as the molecule, how does the outcome read?
A: inactive

Q: For `Cc1cc(NC(=O)C(=O)O)cc(C)c1Oc1ccc(O)c2c1CCC2`, which outcome is on record?
A: inactive

Q: With `O=C(O)Cc1ccccc1Nc1c(Cl)cccc1Cl` as the molecule, how does the outcome read?
A: inactive

Q: Which outcome does the source give for `O=c1[nH]cc(F)c(=O)[nH]1` here?
A: inactive

Biological target: Bile acid receptor (Homo sapiens) (UniProt Q96RI1)
Sequence (Q96RI1 whole entry, looked up): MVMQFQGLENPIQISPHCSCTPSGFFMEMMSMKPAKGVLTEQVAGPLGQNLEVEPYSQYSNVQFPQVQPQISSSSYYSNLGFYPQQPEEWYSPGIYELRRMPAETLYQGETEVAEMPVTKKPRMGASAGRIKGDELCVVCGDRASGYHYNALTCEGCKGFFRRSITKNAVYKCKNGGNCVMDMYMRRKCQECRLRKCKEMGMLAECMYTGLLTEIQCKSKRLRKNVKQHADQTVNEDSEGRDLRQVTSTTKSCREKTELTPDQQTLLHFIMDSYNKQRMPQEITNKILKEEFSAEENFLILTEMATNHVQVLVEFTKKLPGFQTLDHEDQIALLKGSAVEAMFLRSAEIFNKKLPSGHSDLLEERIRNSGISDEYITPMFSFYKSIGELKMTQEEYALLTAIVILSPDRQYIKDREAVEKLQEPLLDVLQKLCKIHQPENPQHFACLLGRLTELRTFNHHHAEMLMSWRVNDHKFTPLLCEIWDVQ
Assay: ATG_IR1_CIS: Attagene CIS-FACTORIAL HepG2 Assay for human Nuclear Receptor Subfamily 1 Group H Member 4 (NR1H4), IR1 submotif (AID 2282946)
Conditions: IR1 reporter transcription, actives raise or lower the signal
Method in brief: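 Readout: reporter transcript levels by RT-PCR with fluorescent capillary electrophoresis, from HepG2 cells transiently transfected with multiplexed cis-regulated reporters and dosed 24 h. Gain- or loss-of-signal fitted versus DMSO negative control.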

Q: With `COc1cc(-c2nc(NC(=O)c3cc4cc(C)cc(C)c4n3CC(=O)O)sc2CCC2CCCCC2)c(OC)cc1Cl` as the molecule, how does the outcome read?
A: inactive

Q: For `CCCCCCCCCCCC(=O)OC`, which outcome is on record?
A: inactive

Q: For `COCCOCCOC`, which outcome is on record?
A: inactive

Q: Which outcome does the source give for `CCCCCCCCCCO` here?
A: inactive

Q: For `CCOC(=O)C(C)(C)Oc1ccc(Cl)cc1`, which outcome is on record?
A: inactive

Q: For `CC(CO)OC(C)CO` (stereo not drawn) (tested in a mixture with another compound), which outcome is on record?
A: inactive

Q: With `CCc1c(C(=O)NN2CCCCC2)nn(-c2ccc(Cl)cc2Cl)c1-c1ccc(Br)cc1` as the molecule, how does the AC50 read?
A: 2.4 µM (active)

Q: For `CNC(=O)[C@H]1O[C@@H](n2cnc3c(NCc4cc(Cl)ccc4OCc4cc(C)no4)ncnc32)[C@H](O)[C@@H]1N`, which outcome is on record?
A: inactive

Q: For `C[Si]1(C)O[Si](C)(C)O[Si](C)(C)O[Si](C)(C)O1`, which outcome is on record?
A: inactive

Q: For `CCCCc1ccc2c(n1)[C@@H](c1ccc(OC)cc1C[C@H](C)C(=O)O)[C@H](C(=O)O)[C@H]2c1ccc2c(c1)OCO2`, which outcome is on record?
A: inactive

Q: With `O=C(O)CCCCC(=O)O` as the molecule, how does the outcome read?
A: inactive

Q: With `CCCCN(CCCC)CCCC` as the molecule, how does the outcome read?
A: inactive

Q: For `CN[C@H]1CC[C@@H](c2ccc(Cl)c(Cl)c2)c2ccc(S(N)(=O)=O)cc21`, which outcome is on record?
A: inactive

Q: For `Cc1cc(=O)[nH]c(=S)[nH]1`, which outcome is on record?
A: inactive

Q: Which outcome does the source give for `Cc1nc(-c2ccc3c(c2)CCN(CCC2CCC(NC(=O)/C=C/c4ccc(F)cc4)CC2)CC3)no1` (stereo not drawn) here?
A: inactive

Q: For `Cc1ccc(Cl)cc1`, which outcome is on record?
A: inactive

Q: Which outcome does the source give for `NC(=O)Cn1c(=O)cc(CCN2CCN(c3nccc4sccc34)CC2)c2ccc(F)cc21` here?
A: inactive

Q: For `Cc1ccccc1Cl`, which outcome is on record?
A: inactive

Q: For `COc1cc(/C=C/C(=O)CC(=O)/C=C/c2ccc(O)c(OC)c2)ccc1O`, which AC50 is on record?
A: 51 µM (active)

Q: Which outcome does the source give for `Nc1nc(N)c2nc(CNc3ccc(C(=O)N[C@@H](CCC(=O)O)C(=O)O)cc3)cnc2n1` here?
A: inactive

Q: For `COc1cc(S(=O)(=O)O)c(C)cc1N=Nc1c(O)ccc2cc(S(=O)(=O)O)ccc12`, which outcome is on record?
A: inactive

Q: With `CN1CCN(Cc2cc(-c3ccc4[nH]c(=O)oc4c3)co2)[C@@H](c2ccc(F)cc2)C1` as the molecule, how does the outcome read?
A: inactive

Q: Which outcome does the source give for `FC(F)(F)C(F)(F)C(F)(F)C(F)(F)C(F)(F)C(F)(F)CCI` here?
A: inactive

Q: For `Cc1nc(C)nc(N2C[C@@H](C)N(c3ccnc([C@@H](C)O)n3)[C@@H](C)C2)n1`, which outcome is on record?
A: inactive

Q: Which AC50 does the source give for `NS(=O)(=O)c1cc2c(cc1Cl)NCNS2(=O)=O` here?
A: 3.7 µM (active)

Q: For `Cc1c(C(=O)O)c(O)cc2c1C(=O)c1c(O)c([C@@H]3O[C@H](CO)[C@@H](O)[C@H](O)[C@H]3O)c(O)c(O)c1C2=O`, which outcome is on record?
A: inactive

Q: With `Cc1cc(NC(=O)C(=O)O)cc(C)c1Oc1ccc(O)c2c1CCC2` as the molecule, how does the outcome read?
A: inactive

Q: For `O=C(O)Cc1ccccc1Nc1c(Cl)cccc1Cl`, which outcome is on record?
A: inactive

Q: With `O=c1[nH]cc(F)c(=O)[nH]1` as the molecule, how does the outcome read?
A: inactive

Tested on: not listed separately
Assay: ATG_GRE_CIS: Attagene CIS-FACTORIAL HepG2 Assay for human Glucocorticoid Response Elements (GRE) (AID 2282947)
Conditions: HepG2 GRE cis-reporter, Attagene multiplex mRNA; actives raise or lower the signal
Method in brief: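 Cells (HepG2) bearing transfected cis-promoter reporter transcription units were treated with chemical for 24 hours. Reporter mRNA was measured via RT-PCR with capillary electrophoresis, and activity was fitted in both directions relative to DMSO.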

Q: With `COc1cc(-c2nc(NC(=O)c3cc4cc(C)cc(C)c4n3CC(=O)O)sc2CCC2CCCCC2)c(OC)cc1Cl` as the molecule, how does the outcome read?
A: inactive

Q: Which outcome does the source give for `CCCCCCCCCCCC(=O)OC` here?
A: inactive

Q: For `CCCCCCCCCCO`, which outcome is on record?
A: inactive

Q: With `CCOC(=O)C(C)(C)Oc1ccc(Cl)cc1` as the molecule, how does the outcome read?
A: inactive

Q: For `CC(CO)OC(C)CO` (stereo not drawn) (tested in a mixture with another compound), which outcome is on record?
A: inactive

Q: For `CNC(=O)[C@H]1O[C@@H](n2cnc3c(NCc4cc(Cl)ccc4OCc4cc(C)no4)ncnc32)[C@H](O)[C@@H]1N`, which outcome is on record?
A: inactive

Q: Which outcome does the source give for `CCCCc1ccc2c(n1)[C@@H](c1ccc(OC)cc1C[C@H](C)C(=O)O)[C@H](C(=O)O)[C@H]2c1ccc2c(c1)OCO2` here?
A: inactive

Q: Which outcome does the source give for `O=C(O)CCCCC(=O)O` here?
A: inactive

Q: With `CCCCN(CCCC)CCCC` as the molecule, how does the outcome read?
A: inactive

Q: Which outcome does the source give for `CN[C@H]1CC[C@@H](c2ccc(Cl)c(Cl)c2)c2ccc(S(N)(=O)=O)cc21` here?
A: inactive

Q: Which outcome does the source give for `Cc1cc(=O)[nH]c(=S)[nH]1` here?
A: inactive

Q: With `Cc1nc(-c2ccc3c(c2)CCN(CCC2CCC(NC(=O)/C=C/c4ccc(F)cc4)CC2)CC3)no1` (stereo not drawn) as the molecule, how does the outcome read?
A: inactive

Q: Which outcome does the source give for `Cc1ccc(Cl)cc1` here?
A: inactive

Q: For `NC(=O)Cn1c(=O)cc(CCN2CCN(c3nccc4sccc34)CC2)c2ccc(F)cc21`, which outcome is on record?
A: inactive

Q: For `Cc1ccccc1Cl`, which outcome is on record?
A: inactive

Q: With `COc1cc(/C=C/C(=O)CC(=O)/C=C/c2ccc(O)c(OC)c2)ccc1O` as the molecule, how does the outcome read?
A: inactive

Q: With `Nc1nc(N)c2nc(CNc3ccc(C(=O)N[C@@H](CCC(=O)O)C(=O)O)cc3)cnc2n1` as the molecule, how does the outcome read?
A: inactive

Q: Which outcome does the source give for `COc1cc(S(=O)(=O)O)c(C)cc1N=Nc1c(O)ccc2cc(S(=O)(=O)O)ccc12` here?
A: inactive

Q: Which outcome does the source give for `CN1CCN(Cc2cc(-c3ccc4[nH]c(=O)oc4c3)co2)[C@@H](c2ccc(F)cc2)C1` here?
A: inactive

Q: With `Cc1nc(C)nc(N2C[C@@H](C)N(c3ccnc([C@@H](C)O)n3)[C@@H](C)C2)n1` as the molecule, how does the outcome read?
A: inactive

Q: Which outcome does the source give for `NS(=O)(=O)c1cc2c(cc1Cl)NCNS2(=O)=O` here?
A: inactive

Q: With `Cc1c(C(=O)O)c(O)cc2c1C(=O)c1c(O)c([C@@H]3O[C@H](CO)[C@@H](O)[C@H](O)[C@H]3O)c(O)c(O)c1C2=O` as the molecule, how does the outcome read?
A: inactive

Q: With `Cc1cc(NC(=O)C(=O)O)cc(C)c1Oc1ccc(O)c2c1CCC2` as the molecule, how does the outcome read?
A: inactive

Q: Which outcome does the source give for `O=c1[nH]cc(F)c(=O)[nH]1` here?
A: inactive
